The values below come from PubChem BioAssay AID686971 (National Center for Advancing Translational Sciences (NCATS), 2013).

Each structure is given as a SMILES string. Screen size: about 360,000 compounds; about 7,500 (2.1%) were called active. Roughly 8% stayed inconclusive and do not appear here. What follows is part of a selection rich in actives, with near analogues and random picks from the rest. Unmarked numbers belong to inactive results. The call rests on the fitted dose curve; in most records, active means well fitted cell-killing curve with a large enough effect; inconclusive means small, poorly fitted or top-dose-only effect, or effect the other way, or another doubt; inactive means no such curve, though single readings can be large or run the other way.
Potency means the concentration at half of the fitted maximal effect.

This assay in a line: qHTS for induction of synthetic lethality in tumor cells producing 2HG: qHTS for the HT-1080-IDH1KD cell line.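 On activity, negative = toxicity: 0% = DMSO wells and -100% = cell-free medium wells.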 Particulars: HT-1080 IDH1 knockdown viability, ATP luminescence, 48 h; series mostly up to 46.1 µM; activity, negative = toxicity: at the top concentration. In short, it runs like this:
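IDH1KD HT-1080 cells, 750/well, RPMI + 5% FBS; compound pinned after 2 h settling; 48 h, 37 °C; CellTiter-Glo luminescence; % activity normalised to DMSO and no-cell wells; curves fitted, classed by r2 and efficacy.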
On the technique in general: In qHTS, concentration-response curves come from the screen itself.
With `CCN(CC)C(=O)C1CCCN(Cc2cccc(Cl)c2)C1` (stereo unspecified), the “activity, negative = toxicity” value was 12.2%.
Same read-out and setting: as for `O=C(C[C@H]1C[C@@H]2c3cc(NC(=O)C4CCC4)ccc3O[C@@H]2[C@H](CO)O1)NC1CCCCC1`, the figure is 10.6%; as for `O=[N+]([O-])c1cccc(C=NN=Cc2ccccc2O)c1`, 7.79%.
Still for that read-out and setting: for `CCC(=O)c1ccc(N2CCN(C(=O)c3cc([N+](=O)[O-])ccc3F)CC2)c(F)c1` the value was 2.7%.
`CC(C)(C)CC(=O)Nc1nc(C(N)Cc2ccc(C(F)(F)F)cc2)cs1` (stereo unspecified): the Potency was 18.4 µM (active).
Consider `COc1cc(C=NC2CCCCC2)ccc1O`, for which the “activity, negative = toxicity” value is 0.126%.
On the same count and under the same terms, for `C[C@@H]1CN([C@H](C)CO)S(=O)(=O)c2ccc(C#CC3CCCCC3)cc2O[C@H]1CN(C)C(=O)Cc1ccncc1` the value was -20.4%.
Regarding `CCOC(=O)/C(=C\c1ccc([N+](=O)[O-])cc1)C(=O)c1cc(C(C)=O)c(Nc2ccccc2)s1`, the “activity, negative = toxicity” value is 17.6%.
On the same count and under the same terms, for `COc1ccc(-n2nc3c(N4CCC(C(=O)NCc5ccccc5)CC4)nnc(C)c3c2C)cc1` the value was -28.5%; for `CC(=O)Nc1ccc(S(=O)(=O)N(C)c2nc3ccccc3nc2Cl)cc1`, -10.3%; for `CCOc1ccccc1CNS(=O)(=O)c1cc(-c2cc(C)no2)ccc1C`, -19.8%.
Still for that read-out and setting: as for `CC(NC(=O)c1ccccc1F)c1cccc2ccccc12` (stereo unspecified), the figure is -0.529%; as for `C[C@@H]1CN([C@@H](C)CO)C(=O)CCCn2cc(nn2)CO[C@H]1CN(C)S(=O)(=O)c1ccc(-n2cccn2)cc1`, 0.687%.
For `O=C(COc1ccc(Br)cc1F)NC1CCN(Cc2ccccc2)CC1`, the “activity, negative = toxicity” value is -5.88%.
Still for that read-out and setting: as for `Cc1cc(Cl)ccc1C(=O)C1CCCN(C(=O)c2ccc3c(c2)OCO3)C1` (stereo unspecified), the figure is -12%.
As for `CCOC(=O)[C@]12CCCC=C1N(Cc1cccc3ccccc13)C(=O)[C@H](CC(=O)NCC13CC4CC(CC(C4)C1)C3)C2`, the Potency was 23.1 µM (active).
With `Oc1cc2c(cc1O)CN(C(=S)NCCc1ccc(Cl)cc1)CCC2`, the Potency is 39.8 µM (active).
With `CCCCCn1nnnc1C1c2ccccc2C(=O)N1Cc1ccco1` (stereo unspecified), the “activity, negative = toxicity” value is 14.3%.
With `O=C(Nc1ccc(OC(F)(F)F)cc1)c1ccc2c(c1)no[n+]2[O-]`, the Potency is 11.6 µM (active).
Consider `O=C1OCCOC2CCCc3oc(-c4ccccc4)c1c32` (stereo unspecified), for which the “activity, negative = toxicity” value is 6.75%.
Still for that read-out and setting: for `CC(C)n1ncc2c(C(=O)N3CCN(Cc4cccs4)CC3)cc(C3CC3)nc21` the value was -11.7%.
`C#Cc1cc(N2CCN(C(=O)c3ccoc3)CC2)n2nc(-c3cccc(Cl)c3)cc2n1`: the Potency was 9.2 µM (active).
For the compound `O=C(NCC(F)(F)F)c1ccc(S(=O)(=O)NCCc2ccc3c(c2)OCCO3)cc1`, the “activity, negative = toxicity” value was 0.85%.
The same measure, in the same setting: for `COc1ccc(/C=N/NC(=O)c2ccncc2)cc1CN1CCCc2ccccc21` the value was -7.69%.
With `CN(C)C(=O)c1cccc(-c2cnc3c(NC=O)cc(-c4ccc(C(=O)N5CCOCC5)cc4)cn23)c1`, the “activity, negative = toxicity” value was -13.6%.
The same measure, in the same setting: for `COCCNC(=O)c1cc2c(Br)ccc(Br)c2nc1N` the value was -2.04%; for `Cc1ccccc1C1=N/C(=C/c2cccnc2)C(=O)O1`, 13.6%; for `N#CC1(Nc2ccc3c4c(cccc24)CC3)CCCCC1`, -19.4%.
The same measure, in the same setting: as for `COc1ccc(C2=NN(c3nc4ccccc4s3)C(=O)C2)cc1`, the figure is -24.9%.
Turning to `Cc1cccc(CN2CCN(C3CN(Cc4cn(Cc5ccccc5F)nn4)S(=O)(=O)C3)CC2)c1` (stereo unspecified), the “activity, negative = toxicity” value is 2.12%.
For `Cn1nccc1C(=O)NC1CCCc2c1cnn2-c1ccc(F)cc1F` (stereo unspecified), the Potency is 0.92 µM (active).
With `CC(=O)Nc1ccc(Nc2c3ccccc3nc3ccccc23)cc1`, the Potency was 14.6 µM (active).
In the case of `Cc1nnnn1/C(=C\c1ccccc1)C(=O)OCC(=O)N1CC2(C)CC1CC(C)(C)C2` (stereo unspecified), the Potency was 14.6 µM (active).
In the case of `Cc1nnc(SC(C)C(=O)c2c[nH]c3ccccc23)n1C1CC1` (stereo unspecified), the “activity, negative = toxicity” value is 8.97%.
The same measure, in the same setting: for `COCC(C)NC(=O)COc1nncc2ccccc12` (stereo unspecified) the value was 15.1%; for `O=C(O)CC1=C(Nc2ccccc2)C(=O)N(c2ccccc2)C1c1ccc(Cl)cc1` (stereo unspecified), 0.642%.
For the compound `CC(=N\NC(=O)c1cc(Br)ccc1O)/C(=N/O)C(=O)Nc1ccccc1`, the Potency is 16.4 µM (active).
As for `COc1ccc(C(=O)NN(C)c2nc(-c3ccccc3)cc(C)c2S(C)(=O)=O)cc1`, the “activity, negative = toxicity” value was 4.2%.
On the same count and under the same terms, as for `O=C(COC(=O)COc1cc(Cl)c(Cl)cc1Cl)NC1CC1`, the figure is 0.578%.
For `CC1(C)N=C(N)NC(Nc2ccc(Cl)cc2)=N1`, the “activity, negative = toxicity” value was 1.16%.
On the same count and under the same terms, as for `CN(c1ccccc1)S(=O)(=O)c1cc(C(=O)Nc2nc3ccccc3[nH]2)ccc1Cl`, the figure is -26.3%; as for `Cc1c(NC(=O)COC(=O)/C=C/c2cccc(F)c2)c(=O)n(-c2ccccc2)n1C`, 0.173%; as for `CC1=CC(C)(C)NC(=S)N1NC(=O)c1ccccc1Cl`, 6%.
With `COCCNC(=O)C1C(=O)Nc2ccccc2C(=O)N1c1ccc2c(c1)OCCO2` (stereo unspecified), the “activity, negative = toxicity” value is 21.6%.
As to `CN(C)C(CNC(=O)c1cc(Br)c(Br)s1)c1ccco1` (stereo unspecified), the “activity, negative = toxicity” value was -0.0129%.
On the same count and under the same terms, as for `Cc1cccc(NC(=O)C(C)SCc2ccccc2)c1` (stereo unspecified), the figure is -0.037%; as for `Cc1nnc(NC(=O)c2ccc3nccnc3c2)s1`, 18.6%.
As for `CCN(CC)C(=O)C1=C(C)N(Cc2ccccc2)C(=O)C(CC(=O)NC(c2ccccc2)c2ccccc2)C1` (stereo unspecified), the “activity, negative = toxicity” value is -2.22%.
On the same count and under the same terms, as for `Oc1c(Br)cccc1/C=N/Nc1c(F)c(F)c(F)c(F)c1F`, the figure is -0.347%; as for `CC(C)[C@H](NC(=O)N1CC(=O)Nc2ccccc21)C(=O)N[C@@H](Cc1c[nH]c2ccccc12)C(=O)O`, -0.456%; as for `O=C(NCCc1ccccc1)C1CCN(S(=O)(=O)c2ccc(Br)s2)CC1`, -5.3%.
